Assay outcomes from PubChem BioAssay.
Most compounds without a hit are left out; they make up all but 9.2% or so of the library.
ELG1 genotox: genotoxicity induction in ELG1-luciferase HEK293T cells; HEK293T ELG1-luciferase reporter, luminescence, 16 h; Potency, µM (doses to about 46 µM), usual class: activators; 330,000 tested, 1.3% active; also: nearly all actives have a fitted effect of over 60% in size
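Step 1: seed 2,000 HEK293T ELG1-luciferase cells per well. Step 2: add compound or DMSO, incubate 16 hr at 37 °C. Step 3: ONE-Glo, 30 min at room temperature, read luminescence.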
ELG1 repair inh: ELG1-dependent DNA repair inhibition. HEK293T ELG1-luciferase reporter, luminescence, 16 h; DNA damage induced by 5-fluorouridine. Potency, µM (doses to about 46.1 µM), most hits filed as inhibitors. 330,000 tested, 2.3% active. AID 504467; also: nearly all actives have a fitted effect of over 55% in size
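Cells (2,000 per well) received 5-fluorouridine plus test compound or DMSO and were incubated 16 hr at 37 °C, 5% CO2. Luciferase activity was read by luminescence 30 min after ONE-Glo addition; signal suppression marked inhibition of damage-induced ELG1 function.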
SMN2 splice enh: SMN2 splice variant enhancement | AID 1458 | 210,000 tested, 2.8% active | Potency, µM (doses to about 46.1 µM), actives largely listed as activators | HEK293 SMN2-luciferase splicing reporter, luminescence, 30-36 h; also: nearly all actives have a fitted effect of over 55% in size
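HEK293 cells carry an SMN2 […]–luciferase reporter in which exon 7 inclusion puts luciferase in frame. Cells were plated 10-12 h before compound addition, then incubated 30-36 h at 37C. ONE-Glo luminescence was read; sodium butyrate at 4.5 mM final served as control.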
FLuc counter: counter-screen for miR-21 project: firefly luciferase inhibitors or activators; P08659; purified FLuc, Km substrates, luminescence inhibition; Potency, µM (titrated, usually from 57.5 µM), most hits filed as inhibitors; 360,000 tested, 6.9% active; AID 588342; also: nearly all actives have a fitted effect of over 55% in size
Target sequence (P08659 whole entry, looked up): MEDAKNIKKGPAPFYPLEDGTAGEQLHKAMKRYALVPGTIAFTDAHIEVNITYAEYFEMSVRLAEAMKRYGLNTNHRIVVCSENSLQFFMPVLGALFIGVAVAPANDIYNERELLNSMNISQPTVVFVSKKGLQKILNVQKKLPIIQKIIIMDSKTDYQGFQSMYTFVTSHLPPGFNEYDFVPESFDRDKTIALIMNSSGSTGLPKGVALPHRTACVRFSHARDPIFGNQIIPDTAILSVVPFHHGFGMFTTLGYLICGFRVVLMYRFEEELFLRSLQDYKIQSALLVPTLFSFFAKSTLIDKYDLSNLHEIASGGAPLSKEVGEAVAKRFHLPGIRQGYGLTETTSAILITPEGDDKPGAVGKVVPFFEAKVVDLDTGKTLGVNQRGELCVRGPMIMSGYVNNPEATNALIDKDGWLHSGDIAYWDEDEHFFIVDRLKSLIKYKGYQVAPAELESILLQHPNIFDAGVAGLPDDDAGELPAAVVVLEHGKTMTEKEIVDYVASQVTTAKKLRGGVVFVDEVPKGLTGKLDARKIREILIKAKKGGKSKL
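Purified P. pyralis luciferase (10nM final) with 10uM D-luciferin and 10uM ATP (Km levels) in 50mM Tris acetate pH 7.5, 10mM Mg acetate, 0.01% Tween-20, 0.05% BSA; qHTS 6-point titration, ~60 µM downward; luminescence read.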
NPC1 prom act: NPC1 promoter activation | Potency, µM (titrated, usually from 9.22 µM), most hits filed as activators | 320,000 tested, 2.4% active | Huh7 NPC1 promoter luciferase reporter, 24 h; also: nearly all actives have a fitted effect of over 60% in size
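Huh7 cells stably carrying NPC1 promoter–luciferase, plated in Opti-MEM with 10% FBS for 2 h, were exposed to compound in DMSO for 24 h at 37 °C; luciferase reagent was added for 10 min and luminescence read.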
Rab9 promoter act: activates the Rab9 promoter. Huh7 Rab9 promoter-luciferase reporter, luminescence, 24 h. 320,000 tested, 2.8% active. Potency, µM (top dose mostly 9.22 µM), actives largely listed as activators; also: nearly all actives have a fitted effect of over 60% in size
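Luciferase signal after 10 min detection reagent at ambient indicates Rab9 promoter upregulation; stably transfected Huh7 cells were treated 24 h with compound in DMSO at 37 °C, 5% CO2.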
Numbers stand for hits; . = inactive; ? = inconclusive; / = no result given; [ ] = dose if it differs, or a comment. Calls follow the shape of the dose curve; as a rule, active = well fitted curve in the direction sought with a large enough effect; inconclusive = small, poorly fitted or top-dose-only effect, or another doubt; inactive = no such curve, though single readings can be large; an effect the other way counts as inactive or inconclusive.

SMILES	ELG1 genotox	ELG1 repair inh	SMN2 splice enh	FLuc counter	NPC1 prom act	Rab9 promoter act
Cc1nc(CCNC(=O)c2cccs2)cs1	.	.	.	.	.	.
COc1cccc(CSc2nc3ccncc3n2CC(=O)Nc2ccc(OC)c(OC)c2OC)c1	/	/	?	15.1µM	/	/
Cc1ccc(C)c(N2N=C(C(=O)Nc3ccccc3N3CCOCC3)CCC2=O)c1	.	15µM	/	.	.	.
CCNC(=S)/N=C(/Nc1ccc(OC)cc1)Nc1nc(C)cc(C)n1	.	.	/	?	.	.
Cc1nc(-c2ccc(C(=O)Nc3cccc(Br)c3)cc2)cs1	?	?	10µM	1.1µM	?	?
Cc1c2ccccc2nc2c(F)c(NCCO)c(F)c(F)c12	?	?	.	21µM	.	.
CN(CC(=O)Nc1ccccc1Cl)C(=O)c1ccc(-c2cccc(C(F)(F)F)c2)o1	.	.	/	.	.	.
Nc1ccc(-c2cc3ccccc3oc2=O)cc1	.	.	/	21µM	.	.
Cc1cc(-c2ccc(C)c(S(=O)(=O)N(C)c3ccc(C)c(C)c3)c2)on1	/	/	/	.	/	/
Cc1cc(C)c(NC(=O)CSc2nc(=O)n(Cc3ccco3)c3c2CCC3)c(C)c1	/	/	/	.	/	/
Cc1occc1-c1nc(-c2ccncc2)no1	18.4µM	?	?	?	.	.
Cc1cc(-c2ccccc2)cc(-c2ccccc2)[n+]1C	.	12µM	.	.	.	.
COC(CN(C(=O)CCl)C(C(=O)NC1CCCCC1)c1ccccc1C)OC (configuration not stated)	.	23µM	.[1.84 µM]	.	.	.
COc1ccc(C(=O)Cn2cnc3ccccc3c2=O)cc1	?	?	/	13µM	?	3.2µM
O=C(Nc1ccc(Cl)c(Cl)c1)Nc1ccccn1	?	?	/	?	3.16µM	4.47µM
C=CCN1CC(=O)N2C(C)c3[nH]c4ccccc4c3C[C@H]2C1=O (some centres not stated)	.	.	/	.	.	.[1.84 µM]
O=C(Nc1ccc2nc(-c3cccs3)[nH]c2c1)c1ccco1	.	?	?	7.6µM	.	?
O=C(c1ccccc1)c1cc2ccccc2o1	?	?	.	15µM	?	?
CC(NC(=O)COC(=O)c1cc2ccccc2cc1O)c1ccccc1 (configuration not stated)	.	.	/	.	.	.
CN(CC(=O)Nc1c(Cl)cccc1Cl)C(=O)c1n[nH]c2ccccc12	.	.	/	.	.	.
CCOC(=O)c1ccc(NC2=CC(=O)C(=O)c3ccccc32)cc1	.	.	?	.	.	.
O=C(c1ccc(COc2ccc(Cl)cc2)cc1)N1CCCCC1	?	?	.	12µM	?	?
COc1cc(C(=O)NCCc2ccc(S(=O)(=O)N3CCCC3)cc2)cc(OC)c1OC	.	?	.	.	.	.
O=C(Nc1nncs1)c1cc(-c2ccco2)nc2ccccc12	.	?	/	/	/	/
O=C(CN1C(=O)c2ccccc2S1(=O)=O)N1CCOCC1	.	?	?	.	.	.
SMILES	ELG1 genotox	ELG1 repair inh	SMN2 splice enh	FLuc counter	NPC1 prom act	Rab9 promoter act
COc1cccc2c1C(CO)N1C(C#N)C3CC(C(=O)O)C(C1C2)N3C (configuration not stated)	.	0.33µM	/	.	.	.
CCOC(=O)Cn1nc(/C=C/c2ccc(C(C)C)cc2)ccc1=O	.	?	.	11µM	.	.
Cc1cc2nc(CS(=O)(=O)c3ccccc3)cc(=O)n2[nH]1	.	.	.	.	.	.
O=C(O)CSc1nc2ccccc2[nH]1	.	.	.[9.22 µM]	.	.	.
CC(=O)Nc1ccc(NC(=O)CCC(=O)OCC(=O)c2ccc(F)cc2)cc1	.	.	/	.	.	.
CCOC(=O)C1=C(Cc2ccc(Cl)cc2)C(=O)c2ccccc2C1=O	.	.	.	21.3µM	.	.
Cc1cnc(C(=O)Nc2ccc(N3CCCCC3)cc2)cn1	?	?	11.2µM	7.57µM	3.55µM	3.16µM
COc1cc(C)c(NC(=O)COc2ccc3c(c2)OCO3)cc1C	.	?	/	?	.	.
Cc1cc(C(=O)COC(=O)c2ccc3c(c2)OCO3)c(C)n1Cc1cccs1	23µM	?	.	2.7µM	3.5µM	4µM
CC(=O)c1cccc(CN2CCCC(N3CCN(c4ccccc4F)CC3)C2)c1 (configuration not stated)	.	?	/	.	.	.
CN(C)c1ccc(C=Nc2ccccc2)cc1	.	?	.	0.43µM	.	.
COc1ccc(C(=O)CCC(=O)NC2=NCCS2)cc1	.	?	/	.	.	.
Cc1ccccc1NC(=O)Nc1nc2ccc(S(C)(=O)=O)cc2s1	.	?	?	.	4µM	?
CN(Cc1cccc(-n2cccn2)c1)C(=O)CCc1nnc(C2CCCCC2)o1	.	?	/	17µM	.	?
CCOc1ccc(C(=O)Nc2ccccc2N2CCOCC2)cc1	.	.	.	?	.	.
COc1ccc(C2=NN(C(=O)CN3CCCCC3)C(c3ccc(C)cc3)C2)cc1 (configuration not stated)	.	.	.	.	.	.
O=C(Nc1ccc2oc(=O)ccc2c1)c1cc2ccccc2o1	?	?	3.5µM	7.6µM	2.5µM	1.6µM
COc1cc2nc(SCC(=O)c3ccc(Br)cc3)n3nc(C)nc3c2cc1OC	.	4.11µM	.	.	.	.
Cc1ccc(-n2ncc3c(NNC(=O)c4ccccc4C)ncnc32)cc1	/	/	/	.	/	/
Oc1ccc(C=Nc2ccccc2-c2nc3ccccc3[nH]2)c(O)c1	?	?	14.1µM	4.78µM	?	?
O=C(N/N=C\c1c[nH]c2ccccc12)c1ccc(O)cc1	.	.	/	15µM	.	.
Fc1cccc2sc(Nc3nnc(-c4ccccc4)o3)nc12	?	?	3.2µM	3µM	2.5µM	3.2µM
COc1ccc(/C=C/C(=O)NC(=S)N2CCOCC2)cc1	?	?	/	11µM	3.5µM	1.6µM
O=C(Nc1cccc(-c2csc(Nc3ccc(Cl)cc3)n2)c1)c1ccccc1	.	?	/	12µM	.	.
O=C(CSc1nc(=O)[nH]c2c1CCCC2)NCc1ccc(F)cc1	/	/	/	.	/	/
